# According to PubChem BioAssay (Tox21):
# A number with no mark means an inactive call. Results filed as inconclusive are left out. A call without a number means that no potency is given here. The source made the active and inactive calls. Unless noted, the call rests on the fitted dose curve.
# Experiments:
# [1] = Nuclear factor erythroid 2-related factor 2/antioxidant responsive element (Nrf2/ARE) small molecule agonists: qHTS cell viability counter screen in human keratinocytes (AID 1919968; active means well fitted curve in the direction sought with a large enough effect in the repeat runs; an effect the other way counts as inactive or inconclusive; further: nearly all actives have a fitted effect of over 55% in size)
# In short: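 Viability counter-screen: KeratinoSens reporter cells, DMSO-delivered compounds, 23 h at 37 C, CellTiter-Fluor fluorescence.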
# [2] = Nuclear factor erythroid 2-related factor 2/antioxidant responsive element (Nrf2/ARE) small molecule agonists: luciferase reporter gene qHTS assay in human keratinocytes (AID 1919969); further: nearly all actives have a fitted effect of over 35% in size
# [3] = biological target: Gonadotropin-releasing hormone receptor (Homo sapiens) (UniProt P30968); test: Human gonadotropin-releasing hormone receptor (GnRHR) small molecule agonists, calcium flux assay in GnRHR-HEK293 cells (AID 1920063); further: nearly all actives have a fitted effect of over 35% in size
# In short: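 Tox21-format agonist screen using human GnRHR-expressing HEK293 cells and a fluorescent calcium dye; kinetic 3-min fluorescence reading after compound addition, 15-point concentration series run in triplicate.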
# [4] = biological target: KiSS-1 receptor (Homo sapiens) (UniProt Q969F8); test: Human kisspeptin (KISS1R) small molecule agonists, calcium flux assay in KISS1R-HEK293 cells (AID 1920064; active means well fitted curve in the direction sought with a large enough effect in the repeat runs; an effect the other way counts as inactive or inconclusive)
# In short: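 Intracellular calcium mobilization in KISS1R-HEK293 cells was recorded by fluorescence (Ex/Em 480/540) for 3 min following compound addition to cells pre-loaded 1 h with calcium dye.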
# [5] = G protein-coupled receptor (GPCR) small molecule agonists, calcium flux assay: HEK293 wild type cell line counter screen (AID 1920065)
# In short: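 In this agonist-mode screen, ATP is the positive control and DMSO the vehicle. Cells grow 18 h before a 1 h dye incubation at 37 C; signal is taken at Ex/Em 480/540 over 3 min.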
# [6] = p53 small molecule agonists, cell-based qHTS assay with human liver microsomes: qHTS cell viability counter screen (AID 1963579); further: nearly all actives have a fitted effect of over 45% in size
# In short: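 Cytotoxicity counter screen: p53RE-bla, 4,000 cells/well; 5 h settle, 37 C/5% CO2; cpd + HLM 0.5 mg/mL + NADPH 0.5 mg/mL (final); 16 h, 37 C; CellTiter-Glo, 30 min RT, luminescence.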
# [7] = p53 small molecule agonists, cell-based qHTS assay with rat liver microsomes: qHTS cell viability counter screen (AID 1963580); further: nearly all actives have a fitted effect of over 45% in size
# In short: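 HCT-116 p53RE-bla, 4,000 cells/well, 5 h pre-incubation; cpd + rat liver microsomes 0.5 mg/mL + NADPH 0.5 mg/mL (final); 16 h, 37 C; CellTiter-Glo, 30 min RT; luminescence.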
# [8] = biological target: 5-hydroxytryptamine receptor 2A (Homo sapiens) (UniProt P28223); test: 5-hydroxytryptamine receptor 2A (HTR2A) small molecule antagonists, cell-based qHTS assay (AID 1963586); further: nearly all actives have a fitted effect of over 45% in size
# In short: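 Antagonist-mode intracellular calcium assay: DOI (4 nM) added after 5 min compound pre-incubation at room temperature to dye-loaded HTR2A-CHO cells. Fluorescence followed for 3 min, sampled every second.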
# [9] = biological target: 5-hydroxytryptamine receptor 2A (Homo sapiens) (UniProt P28223); test: 5-hydroxytryptamine receptor 2A (HTR2A) small molecule agonists, cell-based qHTS assay (AID 1963587); further: nearly all actives have a fitted effect of over 30% in size
# In short: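 Kinetic calcium-flux fluorescence (2 min, 1 sec intervals) after compound addition in agonist mode. HTR2A-CHO cells were cultured 18 h, then dye-loaded 1 h at 37 C.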
# [10] = biological target: Muscarinic acetylcholine receptor M1 (Homo sapiens) (UniProt P11229); test: Cholinergic receptor muscarinic 1 (CHRM1) small molecule antagonists, cell-based qHTS assay (AID 1963588); further: nearly all actives have a fitted effect of over 40% in size; further: potency means the concentration at half of the fitted maximal effect
# In short: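 CHRM1-CHO calcium-flux assay, antagonist mode. Cells were seeded 18 h, dye-loaded 1 h at 37 C and given compound for 5 min at RT, then acetylcholine was added at 50nM. FDSS fluorescence was read 3 min; 15 concentrations, three runs.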
# [11] = biological target: Muscarinic acetylcholine receptor M1 (Homo sapiens) (UniProt P11229); test: Cholinergic receptor muscarinic 1 (CHRM1) small molecule agonists, cell-based qHTS assay (AID 1963589); further: nearly all actives have a fitted effect of over 35% in size
# In short: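 Stable CHRM1-CHO cells (human receptor) were incubated 18 h, dye-loaded for 1 h at 37 C and exposed to test compounds for agonist activity, with calcium-dependent fluorescence followed kinetically.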
# [12] = cAMP Responsive Elements (CRE) small molecule agonists, cell-based qHTS assay (AID 1963590)
# In short: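 FRET-based beta-lactamase readout (LiveBLAzer B/G, 2 h RT) quantified CRE activation in HEK 293T CRE-bla cells after 3 h treatment with DMSO-dissolved compounds.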
# [13] = cAMP Responsive Elements (CRE) small molecule antagonists, cell-based qHTS assay (AID 1963591; active means well fitted inhibition curve with a large enough effect in the signal ratio in the repeat runs, not every such curve was filed as active; the % refers to the signal ratio)
# In short: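 qHTS in CRE-bla HEK 293T cells: compound in DMSO, then 0.25 uM NKH477 (final), 3 h at 37 °C/5% CO2; beta-lactamase FRET read-out after 2 h substrate incubation.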
# [14] = biological target: Beta-2 adrenergic receptor (Homo sapiens) (UniProt P07550); test: Adrenergic beta2 receptor (ADRB2) small molecule antagonists, cell-based qHTS assay (AID 1963592); further: series mostly up to about 92 µM; nearly all actives have a fitted effect of over 50% in size
# In short: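 Cells (CHO, stable ADRB2 overexpression) incubated 18-20hr at 37C; compounds added from DMSO; agonist mix (1nM isoproterenol, 100uM IBMX, 25uM Ro-20-1724) added; 0.5hr RT; d2-cAMP and anti-cAMP-cryptate added; 1hr RT; 665/615 nm read.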
# [15] = biological target: Beta-2 adrenergic receptor (Homo sapiens) (UniProt P07550); test: Adrenergic beta2 receptor (ADRB2) small molecule agonists, cell-based qHTS assay (AID 1963593);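 further: CHO cells stably overexpressing human ADRB2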
# In short: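 CHO cells stably over-expressing ADRB2 were plated overnight at 37C, then dosed with compounds plus a stimulation mix containing 100uM IBMX and 25uM Ro-20-1724 for 0.5hr at room temperature. cAMP was measured by HTRF competition, 1hr.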
# [16] = biological target: D(2) dopamine receptor (Homo sapiens) (UniProt P14416); test: Dopamine D2 receptor (DRD2) small molecule agonists, cell-based qHTS assay (AID 1963594); further: nearly all actives have a fitted effect of over 35% in size
# In short: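 cAMP accumulation in DRD2-HEK293 cells measured by HTRF after 1 h detection; compounds added 10 min before NKH477 (200nM […]) forskolin-analogue stimulation, 30 min at room temperature, with Ro20-1724 present at 0.1 mM final.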
# [17] = biological target: D(2) dopamine receptor (Homo sapiens) (UniProt P14416); test: Dopamine D2 receptor (DRD2) small molecule antagonists, cell-based qHTS assay (AID 1963595; active means well fitted inhibition curve with a large enough effect in the signal ratio in the repeat runs, with a control signal flat; the % refers to the signal ratio)
# In short: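 Stable D2 receptor HEK293 line, 24 h after seeding. Compound preincubated 10 min, then quinpirole (12 nM) with forskolin analogue NKH477 (200 nM), 30 min, room temperature. Detection by time-resolved FRET of cAMP.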
# D(2) dopamine receptor (Homo sapiens), sequence (P14416 whole entry, looked up): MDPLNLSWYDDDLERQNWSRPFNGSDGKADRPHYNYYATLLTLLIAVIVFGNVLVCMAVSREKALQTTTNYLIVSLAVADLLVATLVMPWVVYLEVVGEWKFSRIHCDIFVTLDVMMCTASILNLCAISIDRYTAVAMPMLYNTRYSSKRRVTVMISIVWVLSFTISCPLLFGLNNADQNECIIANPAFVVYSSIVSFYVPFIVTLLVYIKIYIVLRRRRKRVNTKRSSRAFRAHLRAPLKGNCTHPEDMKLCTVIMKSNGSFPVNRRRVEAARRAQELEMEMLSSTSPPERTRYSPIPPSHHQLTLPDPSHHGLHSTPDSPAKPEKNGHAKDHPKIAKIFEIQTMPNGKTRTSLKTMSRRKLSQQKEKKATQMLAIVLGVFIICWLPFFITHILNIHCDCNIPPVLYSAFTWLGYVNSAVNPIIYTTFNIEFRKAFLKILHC
# Muscarinic acetylcholine receptor M1 (Homo sapiens), sequence (P11229 whole entry, looked up): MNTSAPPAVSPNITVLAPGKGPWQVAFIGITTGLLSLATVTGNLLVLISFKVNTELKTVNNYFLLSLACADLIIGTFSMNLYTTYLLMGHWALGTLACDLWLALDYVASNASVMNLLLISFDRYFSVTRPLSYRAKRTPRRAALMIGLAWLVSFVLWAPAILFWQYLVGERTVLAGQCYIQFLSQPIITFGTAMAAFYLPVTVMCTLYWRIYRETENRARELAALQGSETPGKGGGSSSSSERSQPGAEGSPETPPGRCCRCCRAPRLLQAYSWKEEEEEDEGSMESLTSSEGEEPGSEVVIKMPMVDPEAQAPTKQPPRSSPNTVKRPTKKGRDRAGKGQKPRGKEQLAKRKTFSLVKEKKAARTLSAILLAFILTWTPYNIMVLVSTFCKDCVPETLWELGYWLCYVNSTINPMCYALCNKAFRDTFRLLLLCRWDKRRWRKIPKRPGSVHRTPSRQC
# KiSS-1 receptor (Homo sapiens), sequence (Q969F8 whole entry, looked up): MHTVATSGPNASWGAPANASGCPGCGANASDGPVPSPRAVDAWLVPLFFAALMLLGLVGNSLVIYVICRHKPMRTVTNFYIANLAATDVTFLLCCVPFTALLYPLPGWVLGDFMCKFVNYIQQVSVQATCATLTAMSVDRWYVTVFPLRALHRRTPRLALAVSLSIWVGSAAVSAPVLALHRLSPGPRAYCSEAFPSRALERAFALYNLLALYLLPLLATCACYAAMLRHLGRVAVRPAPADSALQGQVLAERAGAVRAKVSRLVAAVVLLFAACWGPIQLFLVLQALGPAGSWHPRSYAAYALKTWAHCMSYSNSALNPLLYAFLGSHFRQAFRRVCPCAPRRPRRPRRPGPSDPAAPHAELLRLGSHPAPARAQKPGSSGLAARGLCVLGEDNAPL
# Beta-2 adrenergic receptor (Homo sapiens), sequence (P07550 whole entry, looked up): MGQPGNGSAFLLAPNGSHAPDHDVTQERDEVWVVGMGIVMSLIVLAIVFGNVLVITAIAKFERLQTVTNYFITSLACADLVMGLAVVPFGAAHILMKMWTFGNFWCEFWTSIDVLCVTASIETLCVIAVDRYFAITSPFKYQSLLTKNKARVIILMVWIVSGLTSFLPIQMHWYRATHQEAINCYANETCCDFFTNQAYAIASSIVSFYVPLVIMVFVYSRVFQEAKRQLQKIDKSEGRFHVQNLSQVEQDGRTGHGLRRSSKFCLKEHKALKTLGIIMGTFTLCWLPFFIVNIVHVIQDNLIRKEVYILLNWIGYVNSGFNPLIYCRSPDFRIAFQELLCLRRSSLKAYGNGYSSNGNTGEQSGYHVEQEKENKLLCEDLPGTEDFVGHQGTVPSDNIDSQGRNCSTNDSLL
# 5-hydroxytryptamine receptor 2A (Homo sapiens), sequence (P28223 whole entry, looked up): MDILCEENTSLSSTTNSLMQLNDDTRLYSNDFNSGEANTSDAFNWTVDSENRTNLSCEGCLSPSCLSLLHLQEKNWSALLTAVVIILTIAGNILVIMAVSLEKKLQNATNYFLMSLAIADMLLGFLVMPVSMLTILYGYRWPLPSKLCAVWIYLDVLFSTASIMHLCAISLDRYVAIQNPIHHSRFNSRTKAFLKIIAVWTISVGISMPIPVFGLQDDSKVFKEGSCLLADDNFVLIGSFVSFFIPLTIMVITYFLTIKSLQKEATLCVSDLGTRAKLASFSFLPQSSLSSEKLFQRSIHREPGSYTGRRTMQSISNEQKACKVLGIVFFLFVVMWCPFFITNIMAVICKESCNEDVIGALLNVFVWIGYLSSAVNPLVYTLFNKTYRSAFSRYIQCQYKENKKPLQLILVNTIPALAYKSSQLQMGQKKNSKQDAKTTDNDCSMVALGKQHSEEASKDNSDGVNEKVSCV
# Gonadotropin-releasing hormone receptor (Homo sapiens), sequence (P30968 whole entry, looked up): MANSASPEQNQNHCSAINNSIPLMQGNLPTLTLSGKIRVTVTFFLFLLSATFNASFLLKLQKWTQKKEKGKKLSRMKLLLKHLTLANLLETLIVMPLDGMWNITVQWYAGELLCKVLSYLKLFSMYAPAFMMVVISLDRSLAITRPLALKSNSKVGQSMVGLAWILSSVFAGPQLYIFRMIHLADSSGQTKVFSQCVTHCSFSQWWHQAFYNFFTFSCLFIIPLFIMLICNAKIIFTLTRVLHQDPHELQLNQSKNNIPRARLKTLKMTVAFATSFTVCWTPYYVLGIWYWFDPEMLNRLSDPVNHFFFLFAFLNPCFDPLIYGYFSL
Compound,Potency [1],Potency [2],Potency [3],Potency [4],Potency [5],Potency [6],Potency [7],Potency [8],Potency [9],Potency [10],Potency [11],Potency [12],Potency [13],Potency [14],Potency [15],Potency [16],Potency [17]
CCOC(C)OCC,inactive,inactive,inactive,inactive,inactive,inactive,inactive,inactive,inactive,inactive,inactive,inactive,inactive,inactive,inactive,inactive,inactive
CC1CCC(=O)C1=O (configuration not stated),inactive,inactive,inactive,inactive,inactive,inactive,inactive,inactive,inactive,inactive,inactive,inactive,inactive,inactive,,inactive,inactive
CCO[Si](CCC1CCC2OC2C1)(OCC)OCC (configuration not stated),inactive,inactive,inactive,inactive,inactive,inactive,inactive,inactive,inactive,inactive,inactive,inactive,inactive,inactive,inactive,inactive,inactive
CCOCC(C)O (configuration not stated),inactive,inactive,inactive,inactive,inactive,inactive,inactive,inactive,inactive,inactive,inactive,inactive,,inactive,inactive,inactive,inactive
CCCCOc1ccc(CC(=O)NO)cc1,inactive,inactive,inactive,inactive,inactive,inactive,inactive,inactive,inactive,inactive,inactive,inactive,inactive,inactive,inactive,inactive,
O=C(O)c1c(Cl)ccc(Cl)c1Cl,inactive,inactive,inactive,inactive,inactive,inactive,inactive,inactive,inactive,inactive,inactive,inactive,inactive,inactive,,inactive,inactive
CN1CCC(OC(c2ccccc2)c2ccccc2)CC1,inactive,inactive,inactive,inactive,inactive,inactive,inactive,,inactive,81.8 nM (active),inactive,inactive,inactive,,inactive,inactive,
Nc1nc(-c2ccccc2)cs1,inactive,inactive,inactive,inactive,inactive,inactive,inactive,,inactive,inactive,inactive,inactive,inactive,inactive,,inactive,inactive
